Bioassay records from PubChem.
A selection: hits, their analogues and other compounds. The true share with any hit is near 11%.
HEK cytotox: HEK 293 cell cytotoxicity; HEK 293 viability, ATP luminescence (CellTiter-Glo), 48-72 h; Potency, µM (doses to about 115 µM), without a hit: top-dose activity change, negative = cytotoxicity, actives largely listed as inhibitors; actives 6.6% (n = 94,000); AID 1345083; note: nearly all actives have a fitted effect of over 60% in size
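Cells seeded first (HEK 293, 250 cells/well), then compound added by pintool. Incubation ran 48 or 72 hr at 37 degree Celsius. CellTiter-Glo was added and luminescence imaged after 10 min at room temperature.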
3T3 cytotox: kills NIH 3T3 cells. NIH 3T3 viability, CellTiter-Glo ATP luminescence, 48-72 h. Potency, µM (highest dose often 96.7 µM), inactives show at the top dose activity change, negative = cytotoxicity, hits mostly inhibitors. actives 4.3% (n = 94,000). AID 1345082; note: nearly all actives have a fitted effect of over 55% in size
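Cytotoxicity was measured by CellTiter-Glo ATP luminescence after 48 or 72 h compound exposure at 37 °C. Mouse NIH 3T3 fibroblasts were seeded at 400 cells/well and dosed by 23 nL pin transfer.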
NPR1 antag: human Npr1 receptor antagonism. P16066. HEK293 hNpr1 GloSensor cGMP, ANP-stimulated luminescence. Potency, µM (series often up to 46.3 µM), inactives show top-dose activity change, negative = inhibition, most hits filed as inhibitors. actives 1.6% (n = 76,000). AID 1347048; calls by dose curve; note: nearly all actives have a fitted effect of over 60% in size
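Compound pre-incubated 30 min at room temperature on GloSensor-loaded HEK293 cells stably carrying hNpr1 and the pGS-40F cGMP biosensor. Stimulation uses hNppA at 0.1 nM final; luminescence is taken at baseline and 20 min post-agonist.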
FLuc inh: Photinus pyralis luciferase inhibition. Potency, µM (titrated, usually from 115 µM), most hits filed as inhibitors. actives 2.5% (n = 76,000). purified P. pyralis luciferase, luminescence, biochemical; note: nearly all actives have a fitted effect of over 65% in size
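Cell-free enzyme assay, 10nM P. pyralis luciferase, luciferin and ATP each at 10uM. Inhibition profiled over a 6-point titration, read as luminescence.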
The depositor's hits bear a star; i = inactive; u = inconclusive; x = no result given; [ ] = dose if it differs, or a comment. Unless noted, calls come from the whole dose curve; as a rule, active = well fitted curve in the direction sought with a large enough effect; inconclusive = small, poorly fitted or top-dose-only effect, or another doubt; inactive = no such curve, though single readings can be large; an effect the other way counts as inactive or inconclusive. % is set by controls: 0 for no effect and ±100 for the full control effect; potency is the fitted concentration of half-maximal effect.

SMILES | HEK cytotox | 3T3 cytotox | NPR1 antag | FLuc inh
Cc1ccc(NC(=O)N2CCC(CCNC(=O)c3sccc3C)CC2)cc1 | -24% | -28% | -4% | u
COCc1ccc(CN[C@H]2C[C@@H](Cc3cc(CN4CCCCC4)on3)C2(C)C)o1 | u | u | -19%[70.6 µM] | i
Cc1c(CN(C)Cc2cccc(C(=O)Nc3ccc(C#N)cc3)c2)cnn1C | 50µM* | -29% | -12% | i
COCc1nc2nc(-c3ccccc3)c(-c3ccccc3OC)cc2n1C | u | u | u | i
CCOc1ccccc1NC(=O)CC1CCCN(c2cnn(CC3CC3)c(=O)c2)C1 (centres undefined) | u | 35µM* | 0% | i
COc1ccc(-c2noc([C@@H]3C[C@H](NS(=O)(=O)c4ccc(F)cc4)CN3C)n2)cc1 | u | u | -23%[70.6 µM] | 18µM*
COCC(=O)NC[C@H]1OC[C@@H](NCc2ccc(F)cc2)[C@@H]1O | 4%[172 µM] | i | 6%[70.6 µM] | i
C[S+](=O)([O-])N1CCN(c2nccc(Nc3ccccc3F)n2)CC1 | -10% | -27% | x | x
Cc1nn(-c2ccc(F)cc2)c(Oc2cccc(F)c2)c1CCC(=O)N(C)C(C)C | 50µM* | u | -17% | i
COc1ccc2[nH]c3c(c2c1)CCNC31CCN(C(=O)c2ccc(C)nc2)CC1 | 79µM* | -11% | 1% | i
COc1ccccc1Nc1ccnc(N2CCN(C(=O)c3ccc(F)cc3)CC2)n1 | 50µM* | 22µM* | x | x
Cn1ncc2c(C(=O)N3CCOCC3)cc(-c3ccccc3F)nc21 | i | u | x | x
O=C(NCCc1ccccc1)c1nc2sccn2c1-c1ccncc1 | -8% | -23% | x | x
CC(C)(C)C(=O)N1CCCC(c2nn(-c3ccc(F)cc3)c(=O)[nH]2)C1 (centres undefined) | -28% | -26% | 1% | i
COc1cccc(-c2cccc(C(=O)N3CCCC3C(=O)N3CCCC(C)C3)c2)c1 (centres undefined) | u | -18% | x | x
Cc1noc(C)c1CN1CCNc2cc(-c3ccccc3)ncc2C1 | u | u | 0%[70.6 µM] | 63µM*
Cc1ccc(OCCC2CCN(C(=O)Cc3ccsc3)C2)cc1 (centres undefined) | u | u | u | i
CCn1nccc1C(=O)N1CCC(CCn2c(C)cnc2C)CC1 | u | -28% | x | x
Cc1ccc(CN2CCCn3nc(C)c(-c4ccccc4-c4ccccc4)c32)o1 | u | 45µM* | u | i
O=C1NCCOCCCN(C(=O)Nc2ccccc2)[C@H]2CCCC[C@@H]12 | -2% | -2% | -8% | i
COC(=O)NC1CCN(c2nc3ncccc3o2)C1 (centres undefined) | i | -2%[138 µM] | x | x
O=C([C@H]1CCCN1C(=O)c1ccccc1F)N1CCCC(c2nc3ccncc3[nH]2)C1 (some centres undefined) | 2% | i | x | x
COc1ccc(-c2cc(-c3cnn(C)c3)cn3cncc23)cc1 | u | 35µM* | -18%[70.6 µM] | i
O[C@H]1CCCC[C@@H]1NC1CCN(c2nc3ccc(Cl)cc3s2)CC1 | 22µM* | 10µM* | u | u
COc1ccc(CCC(=O)N2CCC3(CC2)NCCc2c3[nH]c3ccc(OC)cc23)cc1 | u | u | 1% | i
Cn1cccc1C(=O)NCC1Cn2cccc2C(=O)N1Cc1cccnc1 (centres undefined) | -17% | -29% | x | x
CC(=O)N[C@@H]1C=C[C@@H](c2c(C)nn(-c3ccc(C)c(Cl)c3)c2C)C1 | u | 79µM* | u | u
O=C(c1nc2cccnc2n(C2CC2)c1=O)N1CCN(C(=O)C2CC2)CC1 | -1% | -6% | x | x
c1cncc(Nc2cc3c(cn2)CN(Cc2ccc4[nH]ccc4c2)CCN3)c1 | 89µM* | u | -23%[70.6 µM] | 40µM*
O=C(NCCn1ccn2nc(-c3ccc(F)cc3)cc2c1=O)c1ccc2[nH]ccc2c1 | -22% | -19% | 0% | 11µM*
